This note sets out measurements from PubChem BioAssay AID1445 (SRMLSC, 2008).

Among all 220,000 compounds or so, about 910 (0.41%) were called active.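 How the source made its calls: active means primary inhibition above the hit cutoff, then over 50% inhibition at one or more dose response concentrations (cut at about 23% in these data, passing the limit was not always enough); inconclusive means conflicting primary data, or primary hits not chosen for dose response; inactive means low primary inhibition, or under 50% at every dose.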 The entries come from a sample that favours actives as a whole. Entries with a potency or affinity are not part of this list.

For the assay, the target named is Aminopeptidase N (Plasmodium falciparum (isolate 3D7)) (UniProt O96935). Briefly: P. falciparum M1AAP inhibitors, biochemical, fluorogenic H-Leu-NHMec substrate, 1536-well (AID 1445).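 Further: plate controls were DMSO full reaction for no effect and no enzyme background for full effect.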 To be noted: recombinant M1AAP, H-Leu-NHMec fluorogenic kinetic assay; at 30 µM, active compounds read high unless noted.
Chain of Aminopeptidase N (Plasmodium falciparum (isolate 3D7)) (O96935 whole entry, looked up): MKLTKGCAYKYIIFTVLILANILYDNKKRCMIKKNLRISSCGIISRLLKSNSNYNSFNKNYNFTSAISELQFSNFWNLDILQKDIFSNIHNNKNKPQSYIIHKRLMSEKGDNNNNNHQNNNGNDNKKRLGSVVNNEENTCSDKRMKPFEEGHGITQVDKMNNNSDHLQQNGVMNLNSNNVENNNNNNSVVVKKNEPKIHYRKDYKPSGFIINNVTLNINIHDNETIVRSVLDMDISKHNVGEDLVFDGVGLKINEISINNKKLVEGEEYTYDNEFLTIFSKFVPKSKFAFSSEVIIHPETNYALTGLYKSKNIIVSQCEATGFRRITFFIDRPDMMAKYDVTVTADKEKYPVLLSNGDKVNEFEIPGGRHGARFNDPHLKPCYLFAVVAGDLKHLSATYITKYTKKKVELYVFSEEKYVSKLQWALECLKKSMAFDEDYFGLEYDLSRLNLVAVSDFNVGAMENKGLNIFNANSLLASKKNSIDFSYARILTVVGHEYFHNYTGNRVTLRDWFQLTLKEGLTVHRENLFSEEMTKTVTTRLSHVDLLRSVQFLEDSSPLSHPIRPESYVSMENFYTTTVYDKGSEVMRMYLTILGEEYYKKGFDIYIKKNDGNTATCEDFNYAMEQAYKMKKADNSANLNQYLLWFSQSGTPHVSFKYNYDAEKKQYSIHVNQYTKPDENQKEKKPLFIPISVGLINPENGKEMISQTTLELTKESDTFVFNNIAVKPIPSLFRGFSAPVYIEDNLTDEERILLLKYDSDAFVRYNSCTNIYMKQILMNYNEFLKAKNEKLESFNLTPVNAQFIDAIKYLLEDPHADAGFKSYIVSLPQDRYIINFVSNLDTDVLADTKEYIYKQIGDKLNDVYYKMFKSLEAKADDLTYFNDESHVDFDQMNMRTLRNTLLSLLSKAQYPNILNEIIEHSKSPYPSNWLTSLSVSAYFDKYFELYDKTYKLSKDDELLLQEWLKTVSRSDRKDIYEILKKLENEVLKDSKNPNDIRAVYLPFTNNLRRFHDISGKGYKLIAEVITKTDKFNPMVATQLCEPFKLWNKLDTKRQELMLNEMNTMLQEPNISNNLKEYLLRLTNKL
For the molecule `O=C(NNc1c(Cl)cc(Cl)cc1Cl)c1cccc([N+](=O)[O-])c1`, the inhibition (commonly the drop in the measured response relative to a control, in per cent) is 0.41% (inactive). In the case of `O=c1c2ccccc2nc(-c2ccc(Cl)c(Cl)c2)n1O`, the inhibition is 0.17% (inactive). Take `COc1ccc(/C=N/NC(=O)c2ccccc2O)cc1Cn1cc([N+](=O)[O-])cn1`: the inhibition was 5.5% (inactive). As for `CCOC(=O)c1ccc(N2C(=O)C(O)=C(C(C)=O)C2c2ccc(O)c(OC)c2)cc1` (stereo unspecified), the inhibition is 11% (inactive).

As to `COc1cc(NC(=O)c2cccs2)c(OC)cc1NC(=O)CCn1nnc2ccccc21`, the inhibition was 25% (active).

Consider `COc1cc(C(N)=O)cc(Br)c1OC`, for which the inhibition is 23.4% (active). For the molecule `COC(=O)c1c(NC(=O)COC(=O)c2ccccc2O)sc2c1CCCCC2`, the inhibition was 2.42% (inactive). In the case of `O=C(/C=C\Nc1ccc2c(c1)OCO2)c1ccc(Cl)s1`, the inhibition was 3.02% (inactive).

As to `COc1cc(/C=N/NC(=O)Cc2c[nH]c3ccccc23)cc(OC)c1OC`, the inhibition is 8.03% (inactive). As to `CC(=O)NC(=S)NNC(=O)COc1ccc([N+](=O)[O-])cc1`, the inhibition is -19.9% (inactive).

`COc1ccc(C(=O)/C(=C/c2cccs2)c2nc3ccccc3o2)cc1`: the inhibition was 15.5% (inactive). For `C=CCn1c(=O)/c(=C/c2ccc(Cl)cc2)s/c1=C(/C#N)c1nnc2n1CCCCC2` the value was 21.5% (inactive); for `CCOC(=O)N1CCC(NC(=O)c2ccc3c(c2)sc2nc(-c4ccccc4)cn23)CC1`, 31.7% (inactive).

Turning to `O=C(Nc1cc(C(F)(F)F)ccc1Cl)C(Sc1nnc(-c2cccs2)o1)c1ccccc1` (stereo unspecified), the inhibition was -4.08% (inactive). Take `O=c1oc(-c2ccccc2NS(=O)(=O)c2ccccc2)nc2ccccc12`: the inhibition was 9.41% (inactive). As to `CCOC(=O)c1c(NC(=O)c2ccc(-n3cnnn3)cc2)sc2c1CCCC2`, the inhibition is 3.69% (inactive). As for `CCCCCCn1c(N2CCC(C(N)=O)CC2)nc2c1c(=O)[nH]c(=O)n2C`, the inhibition was -0.78% (inactive). The same measure for `O=P(Cc1cc(Br)cc(Br)c1OCCO)(c1ccccc1)c1ccccc1`: 5.71% (inactive); for `COc1ccc(-c2nn(-c3ccccc3)cc2CNCCN2CCOC2=O)c(F)c1`: -5.99% (inactive). Turning to `CCNc1nc(Cl)nc(-c2cn(-c3ccccc3)c3ccccc23)n1`, the inhibition was -7.96% (inactive).

As to `NC(=O)N/N=C/c1cc(Br)ccc1OC(=O)c1ccccc1`, the inhibition is 6.38% (inactive).

`COc1ccc(-n2cnnc2SCC(=O)Nc2cc(S(=O)(=O)N3CCCCC3)ccc2C)cc1`: the inhibition was 3.33% (inactive). As to `CSc1ncc(Cl)c(C(=O)Nc2ccc(NC(C)=O)cc2)n1`, the inhibition is 1.65% (inactive). The same measure for `C=CCSC1=N/C(=C\c2cc(OCC)c(OC(C)=O)c([N+](=O)[O-])c2)C(=O)S1`: 10.7% (inactive); for `O=C(NCc1cccs1)C1CCN(S(=O)(=O)c2cccc3nsnc23)CC1`: 6.27% (inactive).

For the molecule `O=C(N1CCOCC1)C1(c2ccc(Cl)cc2)CCCC1`, the inhibition was -5.21% (inactive). For `COc1ccc(/C=C\C(=O)NCC(=O)N/N=C/c2ccc(O)cc2O)cc1` the value was 33.7% (inactive); for `CCCNC(=O)C1CCN(S(=O)(=O)c2ccc(Br)cc2)CC1`, 0.41% (inactive). Regarding `CN1CCN(C(=O)CCNC(=O)Cn2ccc3ccccc3c2=O)CC1`, the inhibition was 2.23% (inactive).

Take `COc1ccc(S(=O)(=O)N2CCN(C)CC2)cc1Br`: the inhibition was -2.63% (inactive). The same measure for `CC(=O)Nc1ccc(S(=O)(=O)NNC2=NS(=O)(=O)c3ccccc32)cc1`: 5.01% (inactive); for `Cc1ccc(C2=NNC(=O)C(c3c[nH]c4ccccc34)C2)cc1` (stereo unspecified): 1.55% (inactive); for `CC1CCCC(C)N1NC(=S)Nc1ccc(OC(F)F)cc1` (stereo unspecified): 3.89% (inactive). For `CCOc1cc(/C=C2\SC(=Nc3ccc(F)cc3)N(c3ccc(F)cc3)C2=O)ccc1OCC(=O)O` the value was 16.8% (inactive); for `O=C(Cn1nnc(-c2ccccc2)n1)N/N=C/c1cccc([N+](=O)[O-])c1O`, 7.92% (inactive).

As to `COc1cc(NS(=O)(=O)c2ccc(NC(=S)NC(=O)c3ccco3)cc2)nc(OC)n1`, the inhibition is 16.3% (inactive). On to `CN1C(=O)S/C(=C\c2ccccc2OCc2ccc(C(=O)O)cc2)C1=O`, for which the inhibition is 18.7% (inactive).

On to `COc1cc([N+](=O)[O-])ccc1-c1ccc(/C=N/NC(=O)OC(C)(C)C)o1`, for which the inhibition was 3.22% (inactive). `COc1ccccc1-c1ccc(SCC(=O)NCCc2ccccc2)nn1`: the inhibition is 10.8% (inactive). On to `C/C(=N\NC(=O)COc1cccc(Cl)c1)c1ccc2c(c1)OCCO2`, for which the inhibition was 3.02% (inactive). In the case of `CCNC(=S)N1CCC(NC(=O)c2ccco2)CC1`, the inhibition was -4.14% (inactive). In the case of `CCC1=NN2C(=N)/C(=C\c3cccn3-c3c(C)cccc3C)C(=O)N=C2S1`, the inhibition was 13.2% (inactive). As to `Cc1ccc(-c2noc(CN(C(=O)C(c3ccccc3)c3ccccc3)C(C)C)n2)cc1`, the inhibition is 5.44% (inactive).

For the molecule `CN(CC(=O)Nc1ccc(F)cc1)C(=O)COc1ccc(C(=O)c2ccccc2)cc1`, the inhibition was 2.01% (inactive). Consider `CC(=O)Nc1c(S(=O)(=O)c2ccccc2)c2nc3ccccc3nc2n1Cc1ccccc1`, for which the inhibition is 22.9% (inactive). Turning to `O=C1CCC(=O)N1N1C(=O)C2C3c4ccccc4C(c4ccccc43)C2C1=O` (stereo unspecified), the inhibition was 0.65% (inactive). With `CCC(C)NCCCCOc1cc(C)cc(C(C)C)c1` (stereo unspecified), the inhibition was 3.28% (inactive). On to `N#Cc1c(N)sc2c1CCCCCC2`, for which the inhibition was 7.78% (inactive). For the molecule `CC(=O)Nc1ccc(/C(C)=N/NC(=O)c2ccc(F)cc2)cc1`, the inhibition was 7.12% (inactive). For `COc1cccc(OC)c1OCCNCCO` the value was 9.5% (inactive); for `CC(CN1CCCCC1)OC(=O)C1c2ccccc2Oc2ccccc21` (stereo unspecified), 1.62% (inactive); for `Cc1cccc(Nc2c(-c3ccc(N4CCOCC4)cc3)nc3ncccn23)c1`, 1.09% (inactive). In the case of `Cc1ccccc1Cn1c(Cc2ccccc2)nc2ccccc21`, the inhibition was -1.18% (inactive). In the case of `Cc1ccc(C(=O)Nc2nc(=O)n(C(=O)C3CC3)s2)cc1`, the inhibition is 4.6% (inactive).

`O=C(CNC(=O)c1ccncc1)N/N=C/c1cc(Br)ccc1OCc1ccccc1`: the inhibition was 5.07% (inactive). Take `CC(=O)Nc1ccc(S(=O)(=O)Oc2cccc(/C=C3\SC(N)=NC3=O)c2)cc1`: the inhibition was -0.74% (inactive). Consider `N#C/C(=C\c1ccc(O)cc1)c1nc2ccccc2o1`, for which the inhibition was 7.39% (inactive). As for `Cc1cc(NC(=O)CN2C(=O)NC(C)(c3ccc(OC(F)F)cc3)C2=O)no1` (stereo unspecified), the inhibition is 7.82% (inactive). Turning to `Cc1cccc(N(CC(=O)NC(C)(C)C)C(=O)CS(=O)CC(=O)Nc2ccc3c(c2)OCO3)c1` (stereo unspecified), the inhibition was 3.73% (inactive).

For `O=c1[nH]c2ccc(Br)cc2c(-c2ccccc2)c1N1CCOCC1`, the inhibition was 3.65% (inactive). With `COc1ccc(C(C(=O)NC(C)(C)C)N(Cc2cccs2)C(=O)CCC(=O)Nc2cc(C)on2)cc1` (stereo unspecified), the inhibition was -3.34% (inactive). For `O=C1N/C(=N/O)S/C1=C/c1cccc([N+](=O)[O-])c1` the value was 13.8% (inactive); for `COc1cc(/C=C2\SC(c3ccc(C)cc3)=NC2=O)ccc1O`, 9.74% (inactive). For `Cc1nc2sc3c(c2c(=O)o1)CCC3` the value was 7.65% (inactive); for `COc1ccc(/C=C(/C#N)C(=O)Nc2ccc(O)cc2)cc1C(=O)O`, 15.9% (inactive). `COc1cc(OC)cc(C2C(C#N)=C(N)Oc3n[nH]c(-c4cccnc4)c32)c1` (stereo unspecified): the inhibition is 14.9% (inactive). For `CCNc1c([N+](=O)[O-])c(=O)oc2ccccc12` the value was 7.91% (inactive); for `CCCCNC(=O)C1CCN(S(=O)(=O)c2cnc[nH]2)CC1`, 14.7% (inactive). For `Brc1ccccc1-c1csnn1` the value was 2.07% (inactive); for `COc1ccc(NC(=O)c2ccccc2F)cc1Cl`, 5.75% (inactive); for `COc1ccc(N2CCN(Cc3cc(=O)oc4cc(-c5ccccc5)c(O)cc34)CC2)cc1`, -0.12% (inactive). For `COc1cccc(-c2nnc(SCC3CNC(=O)O3)n2-c2ccc(Cl)cc2)c1` (stereo unspecified) the value was 3.85% (inactive); for `CC(C)N(Cc1nc(-c2ccccc2)no1)C(=O)C(Cl)(Cl)Cl`, 1.11% (inactive). As for `CCOC(=O)c1c(C)oc2ccc(NS(=O)(=O)c3ccc(C(=O)O)cc3)cc12`, the inhibition is 10.2% (inactive). The same measure for `Cn1nc(C(C)(C)C)cc1NC(=O)Nc1ccc(F)cc1F`: 6.33% (inactive). On to `Cc1nc(N)nc(Cl)c1Cc1ccc(Cl)cc1`, for which the inhibition is 0.71% (inactive). For `COC(=O)Cc1[nH]n(-c2ccccc2)c(=O)c1C=Nc1ccc(C)cc1`, the inhibition was -0.62% (inactive).

Turning to `O=C(Nc1ccc(C(F)(F)F)cc1)c1ccccc1Br`, the inhibition was -2.21% (inactive). Consider `O=c1c2ccccc2nc(COc2ccccc2)n1/N=C/c1ccc(O)cc1O`, for which the inhibition was 19.8% (inactive).

For `Cc1nn2c(-c3ccccn3)ccnc2c1Br`, the inhibition is 7.82% (inactive). For the molecule `Cc1cc(C)n(CC(=O)N/N=C/c2ccc([N+](=O)[O-])s2)n1`, the inhibition is 13.2% (inactive).

Consider `O=C(N/N=C\c1ccc[nH]1)C1COc2ccccc2O1` (stereo unspecified), for which the inhibition was 9.36% (inactive). Turning to `COc1cc(-c2nc3ccc4ccccc4c3c3c2CCC3)ccc1O`, the inhibition is 8.66% (inactive).

`O=C(O)CN1C(=O)/C(=C\c2cn(CC(=O)N3CCOCC3)c3ccccc23)SC1=S`: the inhibition is 21.1% (inactive). For `c1ccc(OCc2nn3c(-c4ccco4)nnc3s2)cc1` the value was -2.34% (inactive). The same measure for `Cc1c(C(=O)NCc2ccccn2)oc2ccc(S(=O)(=O)N3CCOCC3)cc12`: -1.02% (inactive); for `O=C(NN1C(=O)c2ccccc2NC1c1ccco1)c1ccc([N+](=O)[O-])cc1` (stereo unspecified): 8.9% (inactive); for `O=C(NCCOc1ccccc1F)c1cc(F)c(F)cc1Cl`: 3.2% (inactive). Regarding `Cc1cccc(NC(=S)NC(NC(=O)c2ccco2)C(Cl)(Cl)Cl)c1` (stereo unspecified), the inhibition was 18.2% (inactive). Turning to `CC(Sc1nc(N)cc(=O)[nH]1)C(=O)Nc1cccc(Cl)c1` (stereo unspecified), the inhibition is 14.1% (inactive). For `CCOC(=O)C(NC(=O)c1ccccc1Cl)(Nc1ccc(C)c(C)c1)C(F)(F)F` (stereo unspecified), the inhibition was 3.71% (inactive). On to `COc1ccc(OC)c2c1sc(=NC(=O)C1CC1)n2C`, for which the inhibition is 2.25% (inactive). Turning to `O=S(=O)(Nc1ncnc2sc3c(c12)CCC3)c1ccc2ccccc2c1`, the inhibition was 27.9% (active).

As for `Cc1cc(/C=C2/C(=N)N3C(=NC2=O)SN=C3S(C)(=O)=O)c(C)n1-c1ccc(F)cc1`, the inhibition is 14.2% (inactive). The same measure for `CCN(CC)c1cc(C)c2cc(NC(=O)c3ccc(Br)o3)ccc2n1`: 8.17% (inactive). For `O=C(NN1C(=O)c2ccccc2NC1c1ccoc1)c1ccc([N+](=O)[O-])cc1` (stereo unspecified) the value was 4.32% (inactive).
